# FGF22 binding – shifts melting point of recombinant human FGF22. activity (Tm shift, normalised), % at 9.99 µM. 340,000 compounds, 1.5% hits. Q9HCT0. AID 651658. recombinant FGF22 thermal shift, SYPRO orange fluorescence; percent of sucrose octasulfate shift, DMSO zero;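 active means mean Tm shift, scaled 0 neutral to 100 positive control, at about 1.3% or above, every replicate too, limit read from the data; inconclusive means no clear call, values can overlap the other calls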
# AF4-AF9 inh – MLL-AF4/AF9 protein interaction inhibition | P42568 | AlphaScreen, biotin-AF4 peptide binding to FLAG-AF9 | inhibition, % at 10 µM | 350,000 compounds, 0.47% hits;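 active means every replicate reaching a set inhibition limit, whatever the replicate mean, cut at about 25% in these data; inconclusive means mean inhibition reaches that limit but some replicates miss it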
# DENV2 CPE – DENV2-induced cell death inhibition. DENV2-infected cells, cytopathic effect rescue, plate reader. CPE inhibition, % at 9.99 µM. 350,000 compounds, 1.7% hits; in the data active means CPE inhibition above about 20%, passing the limit was not always enough; inconclusive means no clear call, values can overlap the other calls; tested in BHK-21 cells
# RAD52 inh – inhibitors of human RAD52 DNA annealing | recombinant RAD52 DNA annealing, FRET fluorescence | 360,000 compounds, 0.46% hits | inhibition, % at 18.7 µM | P43351;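 active means every replicate showing at least 50% inhibition; inconclusive means mean inhibition at least 50% but not in every replicate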
# ERAP1 inh – ERAP1 (human) enzyme inhibition. recombinant ERAP1, Leu-AMC fluorescence, 60 min. inhibition, % at 10.7 µM. 340,000 compounds, 0.15% hits. AID 652197;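 active means mean replicate inhibition of at least 30%, or all replicates individually reaching that 30% level; inactive means mean below 30% and not every replicate reaching it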
# Hits are given with their value; 0 = inactive; ? = inconclusive; - = no result shown. In the library only some 4% were active in any assay of this set; here they are far more common.
SMILES,FGF22 binding,AF4-AF9 inh,DENV2 CPE,RAD52 inh,ERAP1 inh
CN(C)C(=O)C[C@H]1C=C[C@H](NC(=O)NC2CCCCC2)[C@@H](CO)O1,0,0,0,0,0
NNC(=O)c1sc(-c2ccccc2)cc1N,44,0,0,0,0
OC[C@@H]1[C@H](c2ccc(-c3ccccc3F)cc2)[C@H]2CN(Cc3cncnc3)CCCCN12,0,0,?,0,0
O=C(NCC[C@H]1CC[C@@H](NC(=O)c2cnccn2)[C@@H](CO)O1)c1ccc2c(c1)OCO2,0,0,0,0,0
CC(=O)[C@@]1(O)Cc2c(O)c3c(c(O)c2[C@H](O[C@H]2C[C@H](N)[C@H](O)[C@H](C)O2)C1)C(=O)c1ccccc1C3=O,0,25.5,0,0,-
COc1ccc(S(=O)(=O)Nc2ccc3c(c2)C(=O)N([C@H](C)CO)C[C@H](C)[C@H](CN(C)Cc2ccc4c(c2)OCO4)OCCCC[C@H](C)O3)cc1,0,0,59,0,0
CO[C@H]1/C=C/O[C@@]2(C)Oc3c(C)c(O)c4c(O)c(c5c(c4c3C2=O)NC2(CCN(CC(C)C)CC2)N=5)=NC(=O)/C(C)=C\C=C\[C@H](C)[C@H](O)[C@@H](C)[C@@H](O)[C@@H](C)[C@H](OC(C)=O)[C@@H]1C,0,-,110,0,0
CS(=O)(=O)N1CC2(C1)[C@H](c1ccccc1)[C@@H](CO)N2CC1CC1,0,0,0,0,0
CCN1[C@@H]2c3ccc(-c4cccc(F)c4)c(=O)n3C[C@@H]2[C@@H](CO)[C@@H]1C(=O)N(C)C,0,0,0,0,0
Cc1noc(C)c1S(=O)(=O)N(C)C[C@@H]1OCCCC[C@H](C)Oc2ccc(NC(=O)Nc3ccc(F)cc3)cc2C(=O)N([C@H](C)CO)C[C@H]1C,0,0,0,0,0
CO[C@H](CN(C)S(=O)(=O)c1ccc(C)cc1)[C@@H](C)CN(C(=O)Nc1ccccc1F)[C@H](C)CO,0,0,30,0,0
O=C(C[C@@H]1CC[C@H]2[C@@H](COC[C@H](O)CN2S(=O)(=O)c2ccc(F)cc2)O1)NCCN1CCCCC1,0,0,0,0,0
COc1ccc(S(=O)(=O)Nc2ccc3c(c2)C(=O)N([C@@H](C)CO)C[C@H](C)[C@@H](CN(C)Cc2ccc4c(c2)OCO4)OCCCC[C@@H](C)O3)cc1,0,0,24,0,0
C#CC[N+](C)(C)CCCCCCCCCC,0,0,0,0,0
C[C@H]1CCCCO[C@H](CN(C)C(=O)Cc2ccccc2)[C@@H](C)CN([C@@H](C)CO)C(=O)c2cc(NS(=O)(=O)c3ccc(Cl)cc3)ccc2O1,0,0,28,0,0
CSc1ncc(C(C)=O)c(C)n1,2.5,0,0,0,0
COc1ccc(C#Cc2ccc([C@@H]3[C@H](CO)N4CCCCN(C(=O)Nc5ccccc5)C[C@@H]34)cc2)cc1,0,0,34.2,0,0
C[C@@H]1CN([C@H](C)CO)C(=O)c2cc(NC(=O)CCC(F)(F)F)ccc2O[C@@H](C)CCCCO[C@H]1CN(C)C(=O)Nc1cccc2ccccc12,0,-,0,-,-
O=C1OC(c2cccs2)=N/C1=C/c1ccc(-c2cccc(C(=O)O)c2)o1,9.4,0,0,0,0
CCCC(=O)Nc1ccc2c(c1)C(=O)N(C)[C@@H]1CC[C@H](CC(=O)NCCc3ccncc3)O[C@@H]1CO2,0,0,0,0,0
C[C@H]1CN([C@@H](C)CO)C(=O)c2cc(C#Cc3ccc(F)cc3)cnc2O[C@H]1CN(C)Cc1ccccn1,0,0,0,0,0
O=[N+]([O-])c1ccccc1S(=O)(=O)Nc1ccc(S(=O)(=O)Nc2nccs2)cc1,0,0,?,0,0
O=C(COC(=O)c1cccs1)NCc1ccccc1,-,-,-,0,0
COc1cccc(C2=NOC(C(=O)Nc3cccnc3Cl)C2)c1 (centres undefined),44.1,0,0,0,0
C/C=C/c1ccc([C@H]2[C@@H](CO)N(C(=O)C3CC3)C23CN(S(=O)(=O)CC)C3)cc1,-,0,0,0,0
SMILES,FGF22 binding,AF4-AF9 inh,DENV2 CPE,RAD52 inh,ERAP1 inh
CCC(=O)N1CC2(C1)[C@@H](c1ccccc1)[C@H](CO)N2C(=O)NC(C)C,-,0,0,0,0
COc1cc(CN2CC3(CN(C(C)=O)C3)c3c([nH]c4cc(OC)ccc34)[C@H]2CO)cc(OC)c1,-,0,?,-,-
C[C@H](NC(=O)C[C@@H]1C[C@H]2c3cc(NC(=O)NC4CCCC4)ccc3O[C@H]2[C@H](CO)O1)c1ccccc1,0,0,27,0,0
Cc1cc(CN2CCCC(CO)(Cc3cccc(Cl)c3)C2)n[nH]1 (centres undefined),44,0,0,0,0
CC1CCCCN1CCCNC(=O)c1ccc2nc(N3CCCCC3)sc2c1 (centres undefined),0,0,24.8,0,0
COC(=O)C(C)N1C(=O)S/C(=C\c2ccc(-c3ccc(C(=O)O)cc3C)o2)C1=O (centres undefined),0,0,0,0,57.3
Cc1ccccc1C1NC(=S)NC2=C1C(=O)CC(C)(C)C2 (centres undefined),43.3,0,0,0,0
COCC#Cc1cnc2c(c1)C(=O)N([C@@H](C)CO)C[C@@H](C)[C@H](CN(C)S(C)(=O)=O)O2,0,0,0,0,0
COC(=O)c1[nH]c2ccccc2c1Sc1ccccc1,0,0,0,0,0
C/C=C/c1ccc([C@@H]2[C@H](CO)N(C(C)=O)C23CN(C(=O)c2cnccn2)C3)cc1,0,0,0,0,0
CO[C@H]1CN(C)C(=O)c2ccc(NS(=O)(=O)c3ccc(-c4ccccc4)cc3)cc2OC[C@@H](C)NC[C@@H]1C,0,0,29,0,0
CNC(=O)C[C@@H]1C(=O)N(Cc2ccccc2)CC1(C)C,0,0,0,0,0
CO[C@H]1CC[C@@H]2CCOc3ccc(C#N)cc3C(=O)N(C)C[C@@H](OC)[C@H](C)C(=O)N(C)C[C@H]1O2,0,0,0,0,0
Cc1ccc(S(=O)(=O)Nc2ccc3c(c2)CC(=O)N([C@H](C)CO)C[C@H](C)[C@@H](CN(C)C(=O)Nc2cccc4ccccc24)O3)cc1,0,0,96.4,0,0
COc1ccc(S(=O)(=O)N(C)C[C@@H]2Oc3ccc(NC(=O)Nc4cccc5ccccc45)cc3CC(=O)N([C@@H](C)CO)C[C@@H]2C)cc1,0,0,0,0,0
CCNC(=O)C[C@H]1CC[C@@H]2[C@H](COc3ccc(NC(=O)NC(C)C)cc3C(=O)N2C)O1,0,0,41,0,0
C[C@H](CO)N1C[C@H](C)[C@@H](CN(C)Cc2ccc(C(=O)O)cc2)Oc2ccc(NC(=O)NC3CCCCC3)cc2C1=O,0,0,45,0,0
Cc1cc(-c2onc(C)c2C(=O)Oc2ccc(Cl)cc2)no1,0,0,72.6,0,0
O=C(CCNS(=O)(=O)c1ccccc1C(F)(F)F)N1CCN(C(c2ccccc2)c2ccccc2)CC1,0,0,91.5,0,0
O=C(CN1CCOCC1)N[C@H]1CC[C@H](CCn2cc(C3CCCC3)nn2)O[C@@H]1CO,-,0,0,0,0
COc1ccc(CN(C)C[C@H]2Oc3ccc(NC(=O)Cc4cn(C)c5ccccc45)cc3CC(=O)N([C@H](C)CO)C[C@@H]2C)cc1,0,0,0,0,0
CC=Cc1ccc2n(c1=O)C[C@@H]1[C@@H](CO)[C@H](C(=O)N(C)C)N(CC3CC3)[C@H]21 (mixture of isomers),0,0,0,0,0
COc1ccc(-c2cnc3c(NC(C)=O)cc(-c4cccc(C(=O)NCCO)c4)cn23)cc1OC,0,0,0,0,0
